# From PubChem BioAssay (NCI)
# This is part of a sample that, as a whole, favours compounds with a hit. Of some 83,000 tested, about 20% had one in any assay.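 Activity criterion: percent growth below 10, measured after cells in 96-well plates were exposed to a single compound concentration for 48 hours.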 A number with no mark means an inactive call. The source made the active and inactive calls.
# Tested on: OVCAR-4 ovarian
# Assay: NCI-60 one-dose screen, 48 h (100 = growth as untreated, 0 = no growth, -100 = all killed)
# Settings: 10 µM
row,SMILES,growth [%]
1,C#C[C@]1(O)CCC2C3CCc4cc(OC5CCCC5)ccc4C3CC[C@@]21C (some centres undefined),92.9
2,O=C(N/N=C/c1c(Cl)cccc1Cl)c1ccccc1Nc1cccc(C(F)(F)F)c1,99.1
3,COc1cccc(-c2nc3sccn3c2-c2cccc(S(C)(=O)=O)c2)c1,107
4,CC(=O)Nc1ccc(S(=O)(=O)c2ccnc3cc(Cl)ccc23)cc1,81.4

# Tested on: SK-OV-3 ovarian
# Assay: as above
# Settings: 10 µM
row,SMILES,growth
1,NS(=O)(=O)Oc1ccc(NC(=O)C2CCCCCC2)cc1,99%
2,O=C(CSc1nnc(-c2cccnc2SCc2ccccc2)o1)Nc1nc(Cl)cc(Cl)n1,110%
3,O=C1/C=C/[C@@H](O)[C@@H]2C[C@@H](O)C[C@H]2/C=C/CCC[C@H](CCc2ccc(NC(=S)Nc3ccc4c(c3)C(=O)OC43c4ccc(O)cc4Oc4cc(O)ccc43)cc2)O1,32.1%
4,O=C(CCl)Nc1ccc(Cc2ccc(NC(=O)CCl)cc2)cc1,61.7%
5,Cc1cc(Cl)ccc1Nc1nc(C(F)(F)F)ccc1C(=O)N/N=C/c1c(Cl)cccc1Cl,-12.9% (active)
6,COc1ccc2c(c1)C(=O)/C(=C/c1ccc([N+](=O)[O-])o1)O2,48.7%
7,S=C(SSC(=S)N(c1ccccc1)c1ccccc1)N(c1ccccc1)c1ccccc1,100%
8,CC(C)=CCC/C(C)=C/CC/C(C)=C/CC/C=C(\C)CC/C=C(\C)CCC(=O)Nc1ccn(C2OC(CO)C(O)C2(F)F)c(=O)n1 (centres undefined),31%
9,c1ccc(/C(=N\Nc2ccc3ccccc3n2)c2ccccn2)cc1,20.5%
10,c1ccc(CSc2ncccc2-c2nnc(SCCN3CCOCC3)o2)cc1,109%
11,CN(C)c1ncnc2c1nnn2C1OC(CO)C(O)C1O (centres undefined),4.66% (active)
12,COc1ccccc1/C=N\N/C(N)=N\N=C\c1ccccc1OC,26.3%
13,COc1cc(/C=C/c2cc(/C=C/c3ccc(O)c(OC)c3)nc(N)n2)ccc1O,-17.4% (active)
14,O=C(/C=C/c1cccc(B(O)O)c1)c1cccc(B(O)O)c1,3.23% (active)
15,CN(C)CCC1(c2ccccc2)CCN(C)C1=O (centres undefined),100%
16,COc1ccc(/C=C/c2nnc(/C=C/c3ccc(OC)c(OC)c3)o2)cc1OC,34.1%
17,CN(C)c1ccc(/C=N/NC(=O)c2ccccc2Nc2cccc(C(F)(F)F)c2)cc1,100%
18,CN(C)CCOc1ccc(-c2nc3sccn3c2-c2ccnc(S(C)(=O)=O)n2)cc1,88.6%
19,COc1ccc(CCN2CCC(Nc3nc4ccccc4n3Cc3ccc(F)cc3)CC2)cc1,44%
20,O=C(CN(C1CCCCC1)C1CCCCC1)Nc1ccc(S(=O)(=O)c2ccc(NC(=O)CN(C3CCCCC3)C3CCCCC3)cc2)cc1,76.6%

row,SMILES,growth
1,COc1ccc2nc(-c3ccc(Cl)cc3)cc(-c3nnc(SC/C(=N\O)c4ccccc4)n3-c3ccccc3)c2c1,99.9%
2,Cc1cc(CSc2ccccc2C(=O)N2CC=C(c3ccccc3)CC2)on1,107%
3,CCOC(=O)c1cc(C(=O)c2cc(OC)c(OC)c(OC)c2)n2nc(C)ccc12,24.1%
4,O=C(O)c1ccc(-n2cc(CNc3ccc(Cl)cc3)c(-c3ccccc3)n2)cc1,107%
5,CNC(=O)c1cc(Oc2ccc3c(c2)sc2nc(-c4ccc(N)cc4)cn23)ccn1,21.2%
6,Nc1ccc(CC[C@H]2CCC/C=C/[C@@H]3C[C@H](O)C[C@H]3[C@H](O)/C=C/C(=O)O2)cc1,26.6%
7,CNC(=O)c1cn(C2CC2)c2cc(N3CCN(C(=O)c4cc(OC)c(OC)c(OC)c4)CC3)c(F)cc2c1=O,103%
8,CN1CCN(C2=Nc3ccccc3Oc3ccc(Cl)cc32)CC1,117%
9,COc1ccc(Cc2cnc(N)nc2N)cc1OC,96%
10,COc1ccc(C(c2ccc(OCCN(C)C)cc2)c2cc3ccccc3c3ccccc23)cc1 (centres undefined),106%
11,O=C(N/N=C/c1ccc(Cl)cc1)c1ccccc1Nc1cccc(C(F)(F)F)c1,84.9%
12,CC(=O)O[C@@]12CO[C@@H]1C[C@H](O)[C@@]1(C)C(=O)[C@H](O)C3=C(C)[C@@H](OC(=O)[C@H](O)[C@@H](NC(=O)OC(C)(C)C)c4ccccc4)C[C@@](O)([C@@H](OC(=O)c4ccccc4)C12)C3(C)C (some centres undefined),47.3%
13,CS(=O)(=O)c1nccc(-c2c(-c3cccc(OCCc4ccccc4)c3)nc3sccn23)n1,96.5%
14,C(=N\Nc1ncnc2sc3c(c12)CCNC3)/c1cccc2ccccc12,103%
15,CNS(=O)(=O)Oc1ccc(-c2sc3cc(OS(=O)(=O)NC)ccc3c2C(=O)c2ccc(OCCN3CCCCC3)cc2)cc1,76.1%
16,CCCCC/C=C/C/C=C/CCCCCCCC1=NC(C)(C)CN1C(C)C,68.1%
17,C#C[C@]1(O)CCC2C3CCc4cc(OC5CCCC5)ccc4C3CC[C@@]21C (some centres undefined),100%
18,O=C(N/N=C/c1c(Cl)cccc1Cl)c1ccccc1Nc1cccc(C(F)(F)F)c1,107%
19,COc1cccc(-c2nc3sccn3c2-c2cccc(S(C)(=O)=O)c2)c1,114%
20,CC(=O)Nc1ccc(S(=O)(=O)c2ccnc3cc(Cl)ccc23)cc1,88%
